Legend:
Test in all cases: PBM binding z-score (relative to random genomic background probes); higher = stronger binding; sequences stand for … in GC…GCGATTGACAGCGTAGAATGAAGG
[1] = system: PPARg:RXRa DBDmut IVT, anti-RXR (DBD mutation: RXRa K156A/R161A, NR concentration 270 nM, RXRa partner concentration 90 nM)
Summary of the method: (§1)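 Ligand-free nuclear receptor dimers were bound for 1 h to custom Agilent 4×180K protein-binding microarrays. Detection used antibodies against each partner (one per run). Binding z-scores rest on regression-normalized fluorescence, with random background probes as the reference.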

[2] = system: PPARg:RXRa IVT, anti-PPARg (NR concentration 270 nM, RXRa partner concentration 90 nM)
Summary of the method: as §1

[3] = system: PPARg DBDmut:RXRa IVT, anti-PPARg (DBD mutation: PPARg1 K132A/R137A, NR concentration 270 nM, RXRa partner concentration 90 nM)
Summary of the method: as §1

[4] = system: PPARg DBDmut IVT, anti-PPARg (DBD mutation: PPARg1 K132A/R137A, NR concentration 270 nM)
Summary of the method: as §1

[5] = system: PPARg homodimer (NR concentration 180 nM)
Summary of the method: as §1

[6] = system: PXR:RXRa (NR concentration 270 nM, RXRa partner concentration 90 nM)
Summary of the method: as §1

[7] = system: PXR homodimer (NR concentration 270 nM)
Summary of the method: as §1

[8] = system: RARa:RXR (NR concentration 270 nM, RXRa partner concentration 90 nM)
Summary of the method: as §1

[9] = system: RARa homodimer (NR concentration 270 nM)
Summary of the method: as §1

[10] = system: RARb:RXRa (NR concentration 270 nM, RXRa partner concentration 90 nM)
Summary of the method: as §1

TCTTGTTGGTCAAAGGTCACACACTCGAAATGCG
PBM binding z-score [1]: 3.64
PBM binding z-score [2]: 5.98
PBM binding z-score [3]: 1.27
PBM binding z-score [4]: 1.91
PBM binding z-score [5]: 4.88
PBM binding z-score [6]: 5.9
PBM binding z-score [7]: 1.75
PBM binding z-score [8]: 7.15
PBM binding z-score [9]: 3.44
PBM binding z-score [10]: 5.25

CCTTACGGGTCACTAACAGGTTATAGCATTTGGA
PBM binding z-score [1]: 2.88
PBM binding z-score [2]: 3.68
PBM binding z-score [3]: 1.26
PBM binding z-score [4]: 0.395
PBM binding z-score [5]: 2.62
PBM binding z-score [6]: 3.28
PBM binding z-score [7]: 0.184
PBM binding z-score [8]: 4.08
PBM binding z-score [9]: 1.72
PBM binding z-score [10]: 3.92

TAGCCTAGGTCATTGGGCCGGTATAGTACGCATC
PBM binding z-score [1]: 1.71
PBM binding z-score [2]: 3.19
PBM binding z-score [3]: 0.219
PBM binding z-score [4]: -0.308
PBM binding z-score [5]: 0.812
PBM binding z-score [6]: 1.39
PBM binding z-score [7]: -0.428
PBM binding z-score [8]: 1.95
PBM binding z-score [9]: -0.0602
PBM binding z-score [10]: 3.48

GTACCAATGTGAATAGGTCGTTGATGAGTAGGCG
PBM binding z-score [1]: -0.469
PBM binding z-score [2]: -0.105
PBM binding z-score [3]: -0.359
PBM binding z-score [4]: 0.0422
PBM binding z-score [5]: 0.0773
PBM binding z-score [6]: -0.176
PBM binding z-score [7]: -0.211
PBM binding z-score [8]: 0.0838
PBM binding z-score [9]: 0.262
PBM binding z-score [10]: 0.00696

AGAATGAGGTTAAGATCAGGGTAACAGAATACAT
PBM binding z-score [1]: 3.19
PBM binding z-score [2]: 3.28
PBM binding z-score [3]: 1.74
PBM binding z-score [4]: 0.532
PBM binding z-score [5]: 1.13
PBM binding z-score [6]: 1.73
PBM binding z-score [7]: 0.602
PBM binding z-score [8]: 2.85
PBM binding z-score [9]: 0.262
PBM binding z-score [10]: 2.08

ATCGAAAGGTCGTGAGCTGAGTATACAGAAAGGC
PBM binding z-score [1]: -0.173
PBM binding z-score [2]: 1.49
PBM binding z-score [3]: 0.42
PBM binding z-score [4]: 0.76
PBM binding z-score [5]: 1.16
PBM binding z-score [6]: 2.75
PBM binding z-score [7]: 0.0585
PBM binding z-score [8]: 3.56
PBM binding z-score [9]: -0.0844
PBM binding z-score [10]: 3.76

CGTCAAAGTGCAACTAAGGTAACGTAAAGCACGC
PBM binding z-score [1]: 0.000169
PBM binding z-score [2]: 0.492
PBM binding z-score [3]: -0.123
PBM binding z-score [4]: -0.228
PBM binding z-score [5]: 0.0705
PBM binding z-score [6]: 1.55
PBM binding z-score [7]: 0.00934
PBM binding z-score [8]: 2.04
PBM binding z-score [9]: -0.027
PBM binding z-score [10]: 2.07

GCATATAGGTAAAACAAGGTGAAAGTCCGATTGT
PBM binding z-score [1]: 3.96
PBM binding z-score [2]: 3.34
PBM binding z-score [3]: 0.889
PBM binding z-score [4]: 0.508
PBM binding z-score [5]: 0.332
PBM binding z-score [6]: 0.851
PBM binding z-score [7]: -0.261
PBM binding z-score [8]: 1.85
PBM binding z-score [9]: -0.0924
PBM binding z-score [10]: 0.432

TCTAGGAGGACACGAAAGGTCAGAGCTCGACATC
PBM binding z-score [1]: 2.31
PBM binding z-score [2]: 2.52
PBM binding z-score [3]: 0.115
PBM binding z-score [4]: -0.502
PBM binding z-score [5]: 2.04
PBM binding z-score [6]: 4.08
PBM binding z-score [7]: 0.408
PBM binding z-score [8]: 4.32
PBM binding z-score [9]: 1.42
PBM binding z-score [10]: 4.35

TCTCGGAGGAGACGAAGGTCAGAGCTTTCCAGAG
PBM binding z-score [1]: 0.916
PBM binding z-score [2]: -0.157
PBM binding z-score [3]: -0.48
PBM binding z-score [4]: -1.43
PBM binding z-score [5]: 0.692
PBM binding z-score [6]: 1.01
PBM binding z-score [7]: -0.222
PBM binding z-score [8]: 1.5
PBM binding z-score [9]: -0.817
PBM binding z-score [10]: 2.37

TAGCCTAGGTCATTCACGGGCCAGTATAGAAAGC
PBM binding z-score [1]: 1.89
PBM binding z-score [2]: 2.6
PBM binding z-score [3]: 1.17
PBM binding z-score [4]: 0.147
PBM binding z-score [5]: 2.35
PBM binding z-score [6]: 2.01
PBM binding z-score [7]: -0.0937
PBM binding z-score [8]: 2.84
PBM binding z-score [9]: 0.0278
PBM binding z-score [10]: 3.69

TCTCGGAGGACACGAAGGTCTGAGCTTTCCAGAG
PBM binding z-score [1]: 1.12
PBM binding z-score [2]: -0.0413
PBM binding z-score [3]: -0.829
PBM binding z-score [4]: -1.69
PBM binding z-score [5]: -0.904
PBM binding z-score [6]: -0.33
PBM binding z-score [7]: -0.787
PBM binding z-score [8]: 0.107
PBM binding z-score [9]: -1.21
PBM binding z-score [10]: 1.46

TCATATAGGTAAGGGTGAAAGTCGAACGATATGA
PBM binding z-score [1]: 2.65
PBM binding z-score [2]: 2.84
PBM binding z-score [3]: 1.53
PBM binding z-score [4]: 1.28
PBM binding z-score [5]: 1.03
PBM binding z-score [6]: 0.664
PBM binding z-score [7]: 0.181
PBM binding z-score [8]: 1.14
PBM binding z-score [9]: 0.462
PBM binding z-score [10]: 1.13

GATACAGTGTCAGCTAGAGGCCAGAGTATGGAAA
PBM binding z-score [1]: -0.588
PBM binding z-score [2]: 0.187
PBM binding z-score [3]: 0.343
PBM binding z-score [4]: -0.259
PBM binding z-score [5]: -0.286
PBM binding z-score [6]: -0.439
PBM binding z-score [7]: -0.0774
PBM binding z-score [8]: -0.0269
PBM binding z-score [9]: -0.579
PBM binding z-score [10]: 0.973

TCATATAGGTAAATGCTAGGTGATAGTCCGATCT
PBM binding z-score [1]: 4.05
PBM binding z-score [2]: 2.45
PBM binding z-score [3]: 0.855
PBM binding z-score [4]: 0.985
PBM binding z-score [5]: 0.409
PBM binding z-score [6]: 0.395
PBM binding z-score [7]: 0.368
PBM binding z-score [8]: 0.797
PBM binding z-score [9]: 1.3
PBM binding z-score [10]: 0.301

TCATATAGATAAATGCTAGGTGAAAGTCCGATCT
PBM binding z-score [1]: 2.73
PBM binding z-score [2]: 0.677
PBM binding z-score [3]: 0.125
PBM binding z-score [4]: 0.81
PBM binding z-score [5]: 0.438
PBM binding z-score [6]: 0.417
PBM binding z-score [7]: 0.256
PBM binding z-score [8]: 0.494
PBM binding z-score [9]: 1.19
PBM binding z-score [10]: 0.184

ACTCGGAGGACCAAGGTCAGAGCTACGCCAGTGA
PBM binding z-score [1]: -0.502
PBM binding z-score [2]: 0.431
PBM binding z-score [3]: -1.19
PBM binding z-score [4]: -0.608
PBM binding z-score [5]: 1.18
PBM binding z-score [6]: 1.34
PBM binding z-score [7]: 0.0514
PBM binding z-score [8]: 1.88
PBM binding z-score [9]: -0.14
PBM binding z-score [10]: 2.86

CCTACTGGGACACGAAAGGTCATTGATTCAGTGA
PBM binding z-score [1]: 5.93
PBM binding z-score [2]: 5.78
PBM binding z-score [3]: 0.301
PBM binding z-score [4]: -0.131
PBM binding z-score [5]: 2.99
PBM binding z-score [6]: 4.91
PBM binding z-score [7]: 2.47
PBM binding z-score [8]: 4.98
PBM binding z-score [9]: 1.59
PBM binding z-score [10]: 4.06

CGTCCAAGGTCATAGGAGGTCAGTGACGACAGAT
PBM binding z-score [1]: 3.6
PBM binding z-score [2]: 4.57
PBM binding z-score [3]: 0.237
PBM binding z-score [4]: 0.133
PBM binding z-score [5]: 5.09
PBM binding z-score [6]: 6.69
PBM binding z-score [7]: 4.69
PBM binding z-score [8]: 6.08
PBM binding z-score [9]: 2.29
PBM binding z-score [10]: 5.44

GTACCAAGGTTAATAGGTCGTTGATGAGTAGGCG
PBM binding z-score [1]: 1.85
PBM binding z-score [2]: 3.6
PBM binding z-score [3]: 0.0971
PBM binding z-score [4]: -0.158
PBM binding z-score [5]: 2.1
PBM binding z-score [6]: 1.69
PBM binding z-score [7]: 0.273
PBM binding z-score [8]: 2.82
PBM binding z-score [9]: 0.938
PBM binding z-score [10]: 2.5

TCGAGTAGGTTAGGGGCATTTAGAATGGCGTCGA
PBM binding z-score [1]: 2.14
PBM binding z-score [2]: 1.43
PBM binding z-score [3]: -0.441
PBM binding z-score [4]: -0.569
PBM binding z-score [5]: 0.734
PBM binding z-score [6]: 0.534
PBM binding z-score [7]: 0.61
PBM binding z-score [8]: 0.611
PBM binding z-score [9]: 0.362
PBM binding z-score [10]: 0.962

GCATATAGGTAATACAAGGTGAAAGTGCGATTGT
PBM binding z-score [1]: 3.95
PBM binding z-score [2]: 3.56
PBM binding z-score [3]: 1.03
PBM binding z-score [4]: 1.01
PBM binding z-score [5]: 0.954
PBM binding z-score [6]: 0.734
PBM binding z-score [7]: 0.452
PBM binding z-score [8]: 1.35
PBM binding z-score [9]: 0.831
PBM binding z-score [10]: 0.52

CGTATTAGTTGACCATAAGGGCAACCGAAGCTCG
PBM binding z-score [1]: 0.0759
PBM binding z-score [2]: 0.784
PBM binding z-score [3]: 0.0678
PBM binding z-score [4]: -0.147
PBM binding z-score [5]: 1.44
PBM binding z-score [6]: 0.388
PBM binding z-score [7]: 0.0683
PBM binding z-score [8]: 0.881
PBM binding z-score [9]: 0.774
PBM binding z-score [10]: 1.26
